# From PubChem BioAssay (NCI)
# About 79,000 compounds went through this panel and 15% of them were active in at least one assay; those are over-represented in the sample as a whole. Unmarked numbers belong to inactive results. The source made the active and inactive calls. Cut-off read from the data, not from the text of the source: active = growth inhibition above about 70%; inactive = the rest. Where a SMILES comes first, the peptide text is derived from it. The star is where a group is joined. Boc = CC(C)(C)OC(=O)*
# Columns and labels:
# [1] = NCI Yeast Anticancer Drug Screen. Data for the rad50 strain (AID 155);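 note: 0% = growth of vehicle-only cultures of the same strain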; settings: S. cerevisiae rad50 strain growth inhibition; at 50.0 µM; hits give high values
# Method in brief: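 DNA repair mutant yeast, compound exposure, growth read-out; inhibition is taken relative to vehicle.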
# [2] = NCI Yeast Anticancer Drug Screen. Data for the mec2-1 strain (AID 157); settings: S. cerevisiae mec2-1 strain, at 50.0 µM, hits give high values
# Method in brief: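 Yeast mec2-1 mutant treated with compound. Readout: growth inhibition vs vehicle controls.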
# [3] = NCI Yeast Anticancer Drug Screen. Data for the sgs1 mgt1 strain (AID 161);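 note: 0% = growth of cultures given vehicle only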; settings: S. cerevisiae sgs1 mgt1 strain, at 50.0 µM, hits give high values
# Method in brief: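 Inhibition of yeast growth, normalised to vehicle-treated controls, is reported for a strain bearing genetic alterations in DNA damage repair.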
# [4] = NCI Yeast Anticancer Drug Screen. Data for the cln2 rad14 strain (AID 165);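 note: 0% = growth equal to vehicle treated cultures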; settings: S. cerevisiae cln2 rad14 strain, at 50.0 µM, hits give high values
# Method in brief: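 cln2 rad14 yeast strain; compound exposure; growth inhibition read vs vehicle controls.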
# [5] = NCI Yeast Anticancer Drug Screen. Data for the bub3 strain (AID 167); settings: S. cerevisiae bub3 mutant strain, at 50.0 µM, hits give high values
# Method in brief: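 In this screen, a yeast mutant lacking normal mitotic checkpoint function is challenged with compound. Relative growth versus vehicle gives the inhibition value.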
# [6] = NCI Yeast Anticancer Drug Screen. Data for the mlh1 rad18 strain (AID 175); settings: S. cerevisiae mlh1 rad18 strain growth inhibition; at 50.0 µM; hits give high values
# Method in brief: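 Yeast w/ defined DNA-repair lesions; compound exposure; growth vs vehicle controls → % inhibition.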
Structure (SMILES),growth inhibition [1],growth inhibition [2],growth inhibition [3],growth inhibition [4],growth inhibition [5],growth inhibition [6]
CSCCC(NC(=O)C(CC(C)C)NC(=O)CNC(=O)OC(C)(C)C)C(=O)N(C)C (stereo not drawn) (Boc-Gly-Leu-Met-NMe2; configuration not given here),6.6%,-5.15%,-3.9%,-2.8%,-0.1%,-3%
CCOCCOc1nc(C)cc(C)c1C#N,-30.9%,-41.5%,-8.05%,-6.4%,-29.5%,-20.9%
COc1ccc2nc(NC(=O)C(=O)C(C#N)c3ccc(CC#N)cc3)sc2c1 (stereo unspecified),-4.3%,11.4%,4.5%,-4.85%,0.15%,-5.75%
CCCNc1nc2c(c(=O)n(C)c(=O)n2C)n1C,-11.2%,0.1%,13.7%,-29.7%,23.1%,7.9%
Nc1nnc2nc(CC(=O)c3ccccc3)c(CC(=O)c3ccccc3)nn12,-5.4%,-2.9%,3%,32.6%,-29%,16.2%
Cc1cc2c(cc1C)C(=O)c1ccccc1C2=O,-29.3%,-36.1%,-15.1%,-6.7%,-30.7%,-21.8%
Cc1ccc2cccc(-c3cccc4ccccc34)c2n1,5.3%,7.9%,3.4%,-0.05%,-2.35%,28.8%
O=C(NC(=O)c1ccccc1O)c1ccccc1,-4.6%,5.45%,-15.4%,-0.35%,-19.5%,-11.2%
O=C(NCc1ccccc1)C1C2C=CC(C2)C1C(=O)NCc1ccccc1 (stereo unspecified),-6.65%,-10.8%,30.4%,-6.3%,18.1%,5.85%
CCCCCN(CCCCC)CC(O)c1cc(-c2ccccc2)nc2c(Cl)cc(Cl)cc12 (stereo unspecified),42%,-1.1%,26.5%,18%,46.5%,39.1%
Nc1nc(SCc2ccccc2Cl)cc(C(=O)O)n1,31.6%,34.7%,47.2%,4.15%,44%,53%
CCCCc1ccc2nc3cc4ccccc4cc3nc2c1,12.8%,51.1%,32.6%,-16%,20.6%,7.6%
CC1(C)COC2(CC(C)(C)OC2(C)C)OC1,-1.45%,0.8%,-6%,-40.8%,-7.25%,14.8%
COc1ccccc1-n1c(O)c(N=Nc2ccccc2)c(=O)n(-c2ccc(C)cc2)c1=S,38.3%,-8.95%,66.8%,-10.8%,-2.2%,12.8%
COc1ccc(Cc2cc(O)c(OC)cc2O)cc1,5.55%,17.1%,38.4%,-22.2%,-3.75%,26.8%
CCN1CCCN(CC)C1=O,6.1%,4.15%,-4.4%,-30.4%,-0.45%,0.1%
CN(C)CCOC(=O)c1ccc(N)cc1,-6.35%,1.6%,-31.8%,-19.6%,23.1%,-8.35%
O=c1[nH]c2ccc([N+](=O)[O-])cc2nc1/C=C(\O)c1ccccc1,-9.85%,14.3%,-24.4%,-31.1%,3.75%,-46.5%
c1ccc(-c2nc3c(N4CCOCC4)ncnc3o2)cc1,-3.25%,-4.65%,7.95%,-2.55%,-4.8%,2.75%
COC1=CC(=O)c2ccc3ccccc3c2C1=O,86.7% (active),90.4% (active),89.4% (active),88.8% (active),88.8% (active),86.5% (active)
CCNc1nc(C)nc2c1cnn2C,5%,4.85%,-1.85%,-13.2%,17.8%,-1%
